The record followed here is ChEMBL document CHEMBL4888484, “Replenishing the malaria drug discovery pipeline: Screening and hit evaluation of the MMV Hit Generation Library 1 (HGL1) against asexual blood stage Plasmodium falciparum ,using a nano luciferase reporter read-out” (2022).

Each structure is given as a SMILES string. Among all 150,000 compounds or so, about 540 (0.36%) showed an effect of 50% or more. The list comes from a sample in which strong results are over-represented; it also holds similar structures and randomly drawn compounds.

The subject of this experiment is Plasmodium falciparum. Kind of experiment: Primary screen in NF54 nanoGlo assay, in single point, at 2uM, 72h; a lower Z score goes with more inhibition. Type of experiment: functional, Erythrocyte. The following applies: timepoint 72 hour.
Consider `O=C(c1cccc(-n2cnnn2)c1)N1CCN(C(c2ccccc2)c2ccccc2)CC1`, for which the “% Inhibition” value was 10% and the Z score worked out at -1.28.
As for `Cc1cc(NC(=O)c2ccc(Cl)c(F)c2)nc(=O)[nH]1`, the “% Inhibition” value is listed as -4% and the Z score stood at 0.38.
Taken in the same sequence, the figures for `CC(=O)c1ccc(S(=O)(=O)NC2(C(F)(F)F)CCOCC2)cc1` were -12% and 1.89.
Taken in the same sequence, the figures for `CC(NCC(C)N1CCOCC1C)c1cnn(C(C)C)c1` (centres undefined) were 1% and -0.14.
As to `Oc1nc(-c2cccnc2)sc1-c1ccccc1`, the “% Inhibition” value is -2% and the Z score was 0.32.
In the case of `CC(C)c1cc(=O)[nH]c(-n2nc(C3CC3)cc2NC(=O)COc2ccc3ccccc3c2)n1`, the “% Inhibition” value is 54% and the Z score is reported as -12.73.
The like results for `COc1ccccc1C(=O)C(=O)NC1CC(C)(C)NC(C)(C)C1` were, in that order, -6% and 0.73.
Taken in the same sequence, the figures for `CCN(CC)c1ncc(CN2CC[C@H](NS(C)(=O)=O)C2)s1` were -14% and 1.85.
Taken in the same sequence, the figures for `O=C(c1nnn(-c2ccccc2Cl)c1-c1cccnc1)N1CCC(Cc2ccccc2)CC1` were 40% and -5.19.
Turning to `Fc1ccc(N2CCN(c3nn4cnnc4c4ccccc34)CC2)cc1`, the “% Inhibition” value is -10% and the Z score amounted to 1.31.
The like results for `Cc1cc(C)cc(-n2c(=O)c3sccc3n(CC(=O)Nc3ccc(N(C)C)cc3)c2=O)c1` were, in that order, 51% and 1.43.
The like results for `CO[C@H]1COCC[C@@H]1NC(=O)c1ccc(C#CC(C)(C)O)o1` were, in that order, 1% and -0.19.
The like results for `COc1ccnc(-c2ccc(F)c3cccnc23)c1` were, in that order, -4% and 0.58.
With `CC(=O)Nc1ccc(-c2cn(C)c[n+]2C)cc1`, the “% Inhibition” value came to -42% and the Z score is recorded as 4.97.
Taken in the same sequence, the figures for `O=C(c1cncc(N2CCOCC2)c1)N1CCn2c1nc1ccccc12` were -9% and 1.5.
Taken in the same sequence, the figures for `Oc1ccccc1-c1cc(-c2ccccc2)c2c(ccc3ccccc32)n1` were -5% and 0.64.
The like results for `CC(C)(C)CN1C[C@@H](NC(=O)COc2ccc3c(c2)OCO3)CC1=O` were, in that order, -1% and 0.23.
On to `Cc1ccc2c(c1)c1c(n2S(=O)(=O)c2ccc(C(C)(C)C)cc2)CCCN(C)C1`, for which the “% Inhibition” value amounted to 67% and the Z score was -13.88.
The like results for `O=C(Cc1ccc(N(Cc2cccc(F)c2)C(=O)C2CCCC2)cc1)NCCN1CCCCC1` were, in that order, 59% and -9.89.
The like results for `CNC(=O)Nc1cccc(NC(=O)c2cncc(-c3cnn(C)c3)c2)c1` were, in that order, 24% and -3.15.
The like results for `CN(CC(=O)Nc1cccc(F)c1)C(=O)C[C@@H]1C=CCC1` were, in that order, 12% and -1.67.
As to `COc1nccnc1-c1cc(O)cc(CC[C@H]2CCCCN2)c1`, the “% Inhibition” value is given as -23% and the Z score is recorded as 3.42.
The like results for `Cc1ccccc1NC(=O)[C@H]1c2cccc[n+]2CC(=O)N1c1ccc2c(c1)OCO2` were, in that order, -9% and 1.37.

Usually % Inhibition stands for the relative decrease from the control value, in per cent.
